Compound activity (PubChem BioAssay)
Rows were chosen to be rich in hits. Some 1.7% of all compounds tested hit in one or more screens of this group.
GLP1R inv ag = GLP-1 receptor (human) inverse agonism; P43220; Potency, µM (top dose mostly 38.3 µM), hits mostly inhibitors; hit rate 1.6% among 410,000; HEK293 GLP-1R CRE-luciferase, luminescence, 24 h; GLP-1R form is constitutively active; further: nearly all actives have a fitted effect of over 55% in size
Target sequence (P43220 whole entry, looked up): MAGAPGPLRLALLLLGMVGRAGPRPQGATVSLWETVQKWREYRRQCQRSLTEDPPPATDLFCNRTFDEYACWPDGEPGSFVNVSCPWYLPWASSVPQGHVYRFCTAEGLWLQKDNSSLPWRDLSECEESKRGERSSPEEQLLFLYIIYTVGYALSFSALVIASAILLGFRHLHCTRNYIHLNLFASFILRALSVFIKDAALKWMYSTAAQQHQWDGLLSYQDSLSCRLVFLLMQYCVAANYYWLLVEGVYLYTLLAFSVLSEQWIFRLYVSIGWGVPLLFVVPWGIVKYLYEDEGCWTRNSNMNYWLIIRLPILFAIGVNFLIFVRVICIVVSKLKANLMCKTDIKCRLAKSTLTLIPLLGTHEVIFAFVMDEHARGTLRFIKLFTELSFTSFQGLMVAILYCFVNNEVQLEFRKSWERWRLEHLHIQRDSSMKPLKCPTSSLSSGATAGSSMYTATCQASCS
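Stable HEK293 clone (constitutively active GLP-1R + cAMP-response luciferase); 200 cells/uL plated, 12 h pre-culture, compound 24 hr, 37 deg C/5% CO2; detection reagent 12 min RT; luminescence.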
GLP1R cytotox = cytotoxicity counter-screen for GLP-1 receptor inverse agonists | HEK293 cAMP-luciferase reporter cells, luminescence, 24 h | Potency, µM (highest dose often 38.3 µM), usual class: inhibitors | hit rate 0.13% among 410,000;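 further: loss of luciferase light is scored as toxicity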
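Luminescence readout: signal drop marks cytotoxicity. Plated cells grew 12 h at 37 °C, 5% CO2, received 23 nL compound for 24 h, then got luciferase reagent, read after 12 min at RT.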
PTHR1 ag = agonists of human PTHR1 parathyroid hormone receptor | AID 743266 | Q03431 | Potency, µM (doses to about 115 µM), most hits filed as activators | HEK293 GP2 PTHR1 cells, GloSensor cAMP luminescence, 1 h | hit rate 0.075% among 410,000; further: nearly all actives have a fitted effect of over 55% in size
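HEK-293-derived GP2 cells expressing PTHR1 and a GloSensor cAMP reporter, 3,000/well, plated overnight, given luciferin plus IBMX (each 0.5 mM as added) for 1 h at 37 °C, then compound for 1 h at 37 °C. Luminescence was read after 15 min at room temperature.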
GLP-1R agonist = GLP-1 receptor (human) agonism; P43220; HEK293 GLP-1R CRE-luciferase, luminescence, 4-6 h; cells express a hypersensitive GLP-1R form; Potency, µM (series often up to 45.6 µM), most hits filed as activators; hit rate 0.007% among 380,000; AID 624172
Each line names hits and unclear results; the compound was inactive in the other large screens. The call rests on the fitted dose curve; in most records, active means well fitted curve in the direction sought with a large enough effect; inconclusive means small, poorly fitted or top-dose-only effect, or another doubt; inactive means no such curve, though single readings can be large; an effect the other way counts as inactive or inconclusive.

COCc1ccc(C(=O)Nc2cccc(S(=O)(=O)N(C)c3ccccc3)c2)cc1	GLP1R inv ag inconclusive, GLP1R cytotox inconclusive
O=C(Cn1cc(S(=O)(=O)Cc2ccccc2Cl)c2ccccc21)Nc1ccc(F)cc1F	GLP1R inv ag inconclusive (no result: GLP-1R agonist)
O=C1[C@H]2[C@@H](c3ccccc3)N[C@]3(CCCN(Cc4ccc(C(F)(F)F)cc4)C3=O)[C@H]2C(=O)N1Cc1ccccc1	GLP1R inv ag 11.2µM
Cc1cccc(C(=O)Nc2ccccc2OCc2cc(=O)n3cc(C)ccc3n2)c1	none (no result: GLP-1R agonist)
CCOc1ccc(NC(=O)Cn2cc(C(=O)c3ccccc3)c(=O)c3cc4c(cc32)OCCO4)cc1	none
C=CC[C@H](CC(=O)NCCO)C(=O)N[C@@H](COC(=O)[C@@H](CC=C)Cc1ccc(F)cc1)Cc1ccccc1	none
O=C(C[C@H]1C[C@H](C(=O)N2CCCCC2)[C@@]2(CCc3ccccc3)c3[nH]c4cc(-c5ccco5)ccc4c3CCN2C1=O)NCc1ccco1	GLP1R inv ag 8.9µM
Fc1ccc(-c2nc(Nc3cccc(C(F)(F)F)c3)nc3c2COc2ccccc2-3)cc1	none (no result: GLP-1R agonist)
Cc1ccc(NC(=O)CN(C)C(=O)c2ccc(NS(=O)(=O)c3cccc([N+](=O)[O-])c3)cc2)cc1	none
Cc1ccc(-n2cc(-c3ccccc3)c3c(N4CCCCC4)ncnc32)cc1	PTHR1 ag inconclusive (no result: GLP-1R agonist)
Oc1cccc(/C=N/NC(=S)NCCN2CCOCC2)c1O	none
COc1ccccc1OCC(=O)N/N=C1\CCCCc2ccccc21	GLP1R inv ag 10µM
O=C(Cn1cnc([N+](=O)[O-])c1)Nc1cc(Oc2ccc(Cl)cc2Cl)cc([N+](=O)[O-])c1	GLP1R inv ag 5.62µM, GLP1R cytotox inconclusive
O=C(c1ccc(Cl)c(Cl)c1)N1CCC(=O)N(C(COCc2cccc(Cl)c2)Cc2ccccc2)CC1 (stereo not given)	GLP1R inv ag 3.98µM
CCOC(=O)c1cc(-c2ccccc2)n(CC(=O)NCc2ccccc2OC)c1C	none (no result: GLP-1R agonist)
COc1ccccc1-c1cc2nc(C)c(CCC(=O)NCc3cccc(Cl)c3)c(C)n2n1	GLP1R inv ag inconclusive
CCOC(=O)c1c(NC(=O)COc2ccc(OC)cc2)sc(C(=O)N(CC)CC)c1C	GLP1R inv ag 7.94µM (no result: GLP-1R agonist)
NC(=O)c1ccccc1NC(=O)CN1CCN(Cc2ccccc2)CC1	none
CN1c2ccccc2-c2nc(SCC(=O)Nc3ccccc3)ncc2S1(=O)=O	none (no result: GLP-1R agonist)
OCCNc1nc(Nc2ccccc2)nc2ccccc12	GLP1R inv ag 7.1µM
CCc1ccc(Sc2cc(C(=O)NCc3cccc(OC)c3)c3ccccc3n2)cc1	GLP1R inv ag 10µM
CCOC(=O)c1sc2nc(C)nc(NCc3ccc(F)cc3)c2c1C	GLP1R inv ag 7.1µM
CCOc1c(Cl)cc(CNc2ccc3[nH]c(=O)[nH]c3c2)cc1OC	GLP1R cytotox inconclusive (no result: GLP-1R agonist)
CC1(c2ccc3ccccc3c2)NC(=O)N(CC(=O)N2CCN(c3ccccc3O)CC2)C1=O (stereo not given)	GLP1R inv ag 11µM
COc1cc(/C=C/c2nc(C#N)c(N3CCCCCC3)o2)cc(OC)c1OC	none (no result: GLP-1R agonist)
C=CC[C@@H](CC(=O)N(CCO)Cc1ccccc1)C(=O)N[C@H](COC(=O)[C@@H](CC=C)Cc1ccc(F)cc1)C(C)(C)C	GLP1R inv ag inconclusive, GLP1R cytotox inconclusive
O=C(NCc1cccs1)C(Cc1ccccc1)n1cccc1 (stereo not given)	GLP1R inv ag inconclusive
C[C@@H]1CCCCO[C@H](CN(C)Cc2ccc3c(c2)OCO3)[C@H](C)CN([C@@H](C)CO)C(=O)c2cc(NC(=O)c3ccccc3)ccc2O1	GLP1R inv ag inconclusive
C/C(=N\NC(=O)c1ccc(Cl)cc1)c1ccc(Br)s1	none
COc1cc(OC)cc(N2C(=O)N(Cc3ccc(C(C)(C)C)cc3)c3ccccc3S2(=O)=O)c1	none
O=C(NCc1ccccc1)c1ccc(C2SCC(=O)N2Cc2ccccc2)cc1 (stereo not given)	GLP1R inv ag 10µM
CCC(Cn1nnc2ccccc2c1=O)NC(=O)Nc1ccc(C)c(C)c1 (stereo not given)	none (no result: GLP-1R agonist)
CC1CCN(c2ccc(-c3cccc(NC(=O)c4ccco4)c3)nn2)CC1	GLP1R inv ag 11.2µM
C=CCNC(=O)c1ccc(C2SCC(=O)N2Cc2ccccc2)cc1 (stereo not given)	none
O=C(CN(c1cccc(Br)c1)S(=O)(=O)c1ccccc1)N1CCc2ccccc2C1	GLP1R inv ag 10µM (no result: GLP-1R agonist)
CCCCN(CC)CCNC(=O)C1CCN(c2nnc(C)c3c(C)n(-c4ccc(C)cc4)nc23)CC1	GLP1R inv ag 10µM, GLP1R cytotox inconclusive (no result: GLP-1R agonist)
OCOCCCn1c(C2CCCN2c2nc(-c3ccc(F)cc3)cs2)nc2cc(Cl)c(N3CCCCC3)cc21 (stereo not given)	GLP1R inv ag 7.9µM
COc1ccc(-c2csc(NC(=O)C3CCN(c4ncnc5sc(C)c(C)c45)CC3)n2)cc1OC	GLP1R inv ag 7.1µM, GLP1R cytotox inconclusive
COc1cccc2nc3c(C(=O)NCCN(C)C)cccc3cc12	GLP1R inv ag 12.6µM
O=C(Nc1ccccc1C(F)(F)F)c1noc2c1CCCCC2	GLP1R inv ag inconclusive (no result: GLP-1R agonist)
CC(C)(C)NC(=O)NC(=O)COc1ccc(Br)cc1Br	GLP1R inv ag 10µM
Cc1oc(-c2ccc(Cl)cc2)nc1CS(=O)CC(=O)NCCCN1CC(C)CC(C)C1 (stereo not given)	GLP1R inv ag 5.62µM, GLP1R cytotox inconclusive
CCc1ccc(C(=O)NNc2cc(Cl)cc(Cl)c2)cc1	GLP1R inv ag 1µM
COCCCNC(=O)c1cccc2c(-c3ccc(OC)cc3C)coc12	GLP1R inv ag inconclusive
CC(C)C[C@H](NC(=O)OC(C)(C)C)c1nnc(SCc2ccccc2)o1	GLP1R inv ag 8.91µM
S=C(NCCN1CCOCC1)N/N=C/c1cccs1	GLP1R inv ag 3.16µM
Cc1[nH]c2ccc(C(=O)OC(C)C(=O)NCc3ccccc3)cc2c1C (stereo not given)	GLP1R inv ag inconclusive, GLP1R cytotox inconclusive
Cc1ccccc1C(=O)N1CCC(C(=O)Nc2nc3ccc(F)cc3s2)CC1	GLP1R inv ag 10µM
O=C1CCSC2(C(=O)N(Cc3ccccc3)c3ccccc32)N1c1ccccc1 (stereo not given)	GLP1R inv ag 11µM (no result: GLP-1R agonist)
CCN(C(=O)c1ccc(C(C)(C)C)cc1)c1nnc(Cn2nnc3ccccc32)s1	GLP1R inv ag 5.01µM
CCOc1ccc(-c2c(C(=O)N/N=C/c3ccc(C)s3)nnn2-c2nonc2N)cc1	GLP1R inv ag 11µM
CCOC(=O)c1c(C)[nH]c(C)c1S(=O)(=O)N1CCCC(C(=O)N2CCN(c3ccc(Cl)cc3)CC2)C1 (stereo not given)	GLP1R inv ag inconclusive (no result: GLP-1R agonist)
COc1ccc(C=O)cc1CN1CCCN(Cc2ccc(Cl)cc2)S1(=O)=O	GLP1R inv ag 7.08µM
O=C(NCCn1cc(SCc2ccc(F)cc2)c2ccccc21)c1cccs1	GLP1R inv ag inconclusive
CCOC(=O)c1c(CC(C)C)csc1NC(=O)c1ccccc1C(=O)O	GLP1R inv ag 11µM
CCCCn1cc(S(=O)(=O)c2ccc(Cl)cc2)c(=O)c2cc(F)c(N3CCCC(C)C3)cc21 (stereo not given)	none (no result: GLP-1R agonist)
COCCn1c(C)cc(C(=O)COC(=O)c2cc3c(s2)CCC3)c1C	GLP1R inv ag inconclusive
COc1ccc2nc(C)cc(Nc3ccc(N4CCN(C)CC4)cc3)c2c1	GLP1R inv ag 5.6µM, GLP1R cytotox inconclusive
CCCCCCC(C)OC(=O)Nc1cccc2ccccc12 (stereo not given)	GLP1R inv ag 8.9µM
O=C1c2ccccc2C2=Nc3ccccc3SC(c3ccc(Cl)cc3)C12 (stereo not given)	GLP1R inv ag 13µM, GLP1R cytotox inconclusive
COCCNC(=S)N1CCN(c2nc(-c3ccccc3)cs2)CC1	none
O=C(Cn1ncc2c3ccccc3n(Cc3ccccc3)c2c1=O)Nc1ccccc1C(F)(F)F	none (no result: GLP-1R agonist)
